Test results: PubChem BioAssay (NCATS)
Results filed as inconclusive are left out. Active and inactive are the calls of the source. Calls come from the whole dose curve; as a rule, active = well fitted curve in the direction sought with a large enough effect; inconclusive = small, poorly fitted or top-dose-only effect, or another doubt; inactive = no such curve, though single readings can be large; an effect the other way counts as inactive or inconclusive.

Legend:
[1] = Cellular Toxicity (caspase-3) Renal Proximal Tubule (AID 667); settings: renal proximal tubule cells; series mostly up to 91.7 µM;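 note: cells exposed to compound for 16 hours at 37 °C before detection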
Outline: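 In qHTS format, rat primary proximal tubule cells seeded at 1000 per well are exposed to compounds for 16 hours at 37 °C. An increase in Caspase-Glo 3/7 luminescence indicates caspase activation.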

[2] = target: Cytochrome P450 3A4 (Homo sapiens) (UniProt P08684); assay: qHTS Assay for Activators of Cytochrome P450 3A4 (AID 885); settings: recombinant CYP3A4, Luciferin-PPXE luminescence, 60 min; series mostly up to 57.1 µM; note: nearly all actives have a fitted effect of over 65% in size
Outline: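 Human CYP3A4 dealkylates Luciferin-PPXE to luciferin, which luciferase detection converts to light. Substrate was at its KM (25uM), buffer 200mM KPO4, reaction 60 min at RT.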

[3] = Cell Viability - LYMP2-001 (AID 921); settings: LYMP2-001 lymphoblastoid cell viability; series mostly up to 92.2 µM; note: nearly all actives have a fitted effect of over 70% in size
Outline: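 qHTS, 1536-well; lymphoblastoid cells, 24 hr compound, 37 C; ATP by CellTiter-Glo, 30 min RT; luminescence; Hill-fit AC50.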

[4] = MultiTox-Fluor Cytotoxicity Assay - LYMP1-001 - Dead Cells (AID 946); settings: LYMP1-001 lymphoblastoid cells, dead-cell protease fluorescence; series mostly up to 92.2 µM
Outline: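 LYMP1-001 lymphoblastoid cells (2500/well) treated 16 h at 37 C. Dead-cell protease cleavage of bis-AAF-R110 read at Ex/Em 485/520. Normalized to DMSO and 15 uM tetraoctylammonium bromide; AC50 from Hill fits.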

[5] = MultiTox-Fluor Cytotoxicity Assay - LYMP1-001 - Live Cells (AID 947); settings: LYMP1-001 lymphoblastoid cells, live-cell protease fluorescence viability; series mostly up to 92.2 µM
[6] = Cell Viability - LYMP1-002 - Assay at 16 hr (AID 948); settings: LYMP1-002 lymphoblastoid cell viability; series mostly up to 92.2 µM
Outline: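 Acute cytotoxicity is scored as a concentration-dependent fall in intracellular ATP in a human lymphoblastoid line (LYMP1-002) after 16 hr compound exposure at 37 C, measured by luciferase luminescence.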

[7] = MultiTox-Fluor Cytotoxicity Assay - LYMP1-002 - Live Cells (AID 955); settings: LYMP1-002 lymphoblastoid live-cell protease fluorescence viability; series mostly up to 46.1 µM
Outline: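 In this qHTS viability format, lymphoblastoid cells (LYMP1-002, human) received compound for 16 hr at 37 C. Fluorogenic GF-AFC cleavage by viable cells was detected at 405/510 nm after 1 h at room temperature.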

[8] = MultiTox-Fluor Cytotoxicity Assay - LYMP1-002 - Dead Cells (AID 960); settings: LYMP1-002 lymphoblastoid cells, dead-cell protease fluorescence; series mostly up to 46.1 µM; note: nearly all actives have a fitted effect of over 60% in size
Outline: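 Concentration-dependent increases in membrane-leaked protease activity are quantified in LYMP1-002 cells after 16 hr treatment; values are normalized against DMSO and tetraoctylammonium bromide (15 uM) controls and AC50 derived by Hill modeling.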

[9] = MultiTox-Fluor Cytotoxicity Assay - LYMP1-003 - Dead Cells (AID 961); settings: LYMP1-003 lymphoblastoid cells, dead-cell protease fluorescence; series mostly up to 92.2 µM; note: nearly all actives have a fitted effect of over 70% in size
Outline: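 LYMP1-003 human lymphoblastoid cells (2500/well) exposed to compound 16 h at 37 C in complete medium; dead-cell protease read with bis-AAF-R110 fluorescence (Ex/Em 485/520) after 60 min at room temperature. Normalized to DMSO and 15 uM tetraoctylammonium bromide; AC50 from Hill fit.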

[10] = MultiTox-Fluor Cytotoxicity Assay - LYMP1-003 - Live Cells (AID 962); settings: LYMP1-003 lymphoblastoid cells, MultiTox-Fluor live-cell protease fluorescence; series mostly up to 92.2 µM;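 note: cytotoxic hits lower the live-cell protease signal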
Outline: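 Human lymphoblastoid line LYMP1-003 in complete culture medium, treated 16 hr with titrated compounds. Viable cells quantified via cell-permeant GF-AFC substrate fluorescence; AC50 derived by Hill fitting.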

[11] = Cell Viability - LYMP1-003 - Assay at 24 hr (AID 963); settings: LYMP1-003 lymphoblastoid cell viability; series mostly up to 92.2 µM
Outline: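 The lymphoblastoid line was treated with titrated compounds for 24 hours, and viable cell number estimated from luciferase-based ATP luminescence.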

[12] = Cell Viability - LYMP1-003 - Assay at 40 hr (AID 964); settings: LYMP1-003 lymphoblastoid viability; series mostly up to 92.2 µM; note: nearly all actives have a fitted effect of over 60% in size
Outline: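 Acute toxicity is scored as a concentration-dependent loss of intracellular ATP in LYMP1-003 cells (2500/well, complete medium) after 40 hr at 37 C, measured by CellTiter-Glo luminescence; AC50 values derive from standard Hill modelling.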

[13] = Cell Viability - LYMP2-004 (AID 966); settings: LYMP2-004 lymphoblastoid cell viability, qHTS; series mostly up to 92.2 µM; note: nearly all actives have a fitted effect of over 65% in size
Outline: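 Viable-cell number estimated from ATP luminescence (CellTiter-Glo) in 2500 human lymphoblastoid cells/well after 24 hr at 37 C with compound. AC50 fitted to the standard Hill equation.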

[14] = Cell Viability - LYMP2-005 (AID 967); settings: LYMP2-005 lymphoblastoid cell viability; series mostly up to 92.2 µM
Outline: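 qHTS viability screen in LYMP2-005 cells: 24 h at 37 C with compound, ATP luminescence via CellTiter-Glo, AC50 from Hill curves.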

[15] = Cell Viability - LYMP2-009 (AID 968); settings: LYMP2-009 lymphoblastoid cell viability; series mostly up to 92.2 µM; note: nearly all actives have a fitted effect of over 55% in size
[16] = Cell Viability - LYMP2-011 (AID 969); settings: LYMP2-011 lymphoblastoid cells viability; series mostly up to 92.2 µM; note: nearly all actives have a fitted effect of over 60% in size
Outline: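 Cells seeded at 2500 per well rest 5 hr before compound addition, then incubate 24 hr at 37 C. CellTiter-Glo reagent is added for 30 min at room temperature before luminescence detection.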

[17] = Cell Viability - LYMP2-013 (AID 970); settings: LYMP2-013 lymphoblastoid cells viability; series mostly up to 92.2 µM; note: nearly all actives have a fitted effect of over 55% in size
Outline: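 In complete culture medium, human lymphoblastoid cells were dosed for 24 hr at 37 C, with tetraoctylammonium bromide (6.4pM to 92 uM) as positive control. Viability reflects luciferase-based ATP signal; AC50 derived from concentration-response curves.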

[18] = Cell Viability - LYMP2-015 (AID 971); settings: LYMP2-015 lymphoblastoid cell viability; series mostly up to 92.2 µM; note: nearly all actives have a fitted effect of over 55% in size
Outline: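 AC50 values reflect Hill-model fits of ATP-based luminescence (CellTiter-Glo) from a human lymphoblastoid line, 2500 cells/well, treated 24 hr at 37 C.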

[19] = Cell Viability - LYMP2-017 (AID 972); settings: LYMP2-017 lymphoblastoid cell viability; series mostly up to 92.2 µM;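 note: cells exposed to compound for 24 hours at 37 °C; nearly all actives have a fitted effect of over 55% in size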
Outline: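 In this qHTS format, lymphoblastoid cells in complete medium receive test compound for a day at 37 C before ATP content is quantified by luciferase luminescence. Reported AC50 figures come from standard Hill-equation curve fitting.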

[20] = Cell Viability - LYMP2-019 (AID 973); settings: LYMP2-019 lymphoblastoid cell line viability; series mostly up to 92.2 µM; note: nearly all actives have a fitted effect of over 55% in size
Outline: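 AC50 values come from Hill-equation modelling of qHTS concentration-response curves, where viability is measured as luciferase-based ATP luminescence in the lymphoblastoid line after 24 hr compound exposure in complete culture medium.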

Measured: Potency

Chain of Cytochrome P450 3A4 (Homo sapiens) (P08684 whole entry, looked up): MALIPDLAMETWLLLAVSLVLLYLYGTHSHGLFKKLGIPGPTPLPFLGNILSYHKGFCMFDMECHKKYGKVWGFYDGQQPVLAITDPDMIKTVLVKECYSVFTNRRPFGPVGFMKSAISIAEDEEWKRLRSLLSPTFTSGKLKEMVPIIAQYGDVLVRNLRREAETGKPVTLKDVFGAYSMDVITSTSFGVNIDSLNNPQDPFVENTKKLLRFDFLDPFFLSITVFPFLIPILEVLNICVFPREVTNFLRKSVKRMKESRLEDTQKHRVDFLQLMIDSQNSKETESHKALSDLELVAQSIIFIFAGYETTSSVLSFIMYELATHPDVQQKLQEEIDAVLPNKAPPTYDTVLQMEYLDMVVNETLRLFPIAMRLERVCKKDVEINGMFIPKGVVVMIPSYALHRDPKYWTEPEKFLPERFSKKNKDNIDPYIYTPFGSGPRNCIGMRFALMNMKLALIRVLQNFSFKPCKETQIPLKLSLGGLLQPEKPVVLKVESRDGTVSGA

Nc1c(Br)cc([N+](=O)[O-])cc1[N+](=O)[O-]
inactive: [1] | [2] | [3] | [4] | [5] | [6] | [7] | [8] | [9] | [10] | [11] | [12] | [13] | [14] | [15] | [16] | [17] | [18] | [19] | [20]
